# Results from PubChem BioAssay (NCI).
# About 83,000 compounds went through this panel and 20% of them were active in at least one assay; those are over-represented in the sample as a whole.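 How to read the values: 0–100, growth inhibition (40 = 60% inhibited); 0, no net growth; -100 to 0, cell death (-40 = 40% of starting cells died; -100 = all dead).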 A number with no mark means an inactive call. The source made the active and inactive calls. Rule for the calls: active = growth percent below 10; inactive = the rest.
# Columns and labels:
# Assay in all cases: NCI-60 one-dose screen, 48 h (100 = growth as untreated, 0 = no growth, -100 = all killed)
# Conditions in all cases: 10 µM unless noted
# SK-MEL-2 melanoma = tested on: SK-MEL-2 melanoma
# SN12C renal = tested on: SN12C renal
# UO-31 renal = tested on: UO-31 renal
# TK-10 renal = tested on: TK-10 renal
# ACHN renal = tested on: ACHN renal
# CAKI-1 renal = tested on: CAKI-1 renal
# A498 renal = tested on: A498 renal
# CCRF-CEM leukemia = tested on: CCRF-CEM leukemia
# MOLT-4 leukemia = tested on: MOLT-4 leukemia
# SR leukemia = tested on: SR leukemia
# RPMI-8226 leukemia = tested on: RPMI-8226 leukemia
# OVCAR-8 ovarian = tested on: OVCAR-8 ovarian
# OVCAR-5 ovarian = tested on: OVCAR-5 ovarian
# OVCAR-4 ovarian = tested on: OVCAR-4 ovarian
# SK-OV-3 ovarian = tested on: SK-OV-3 ovarian
# IGROV1 ovarian = tested on: IGROV1 ovarian
# OVCAR-3 ovarian = tested on: OVCAR-3 ovarian
# HS 578T breast = tested on: HS 578T breast
# NCI/ADR-RES ovarian = tested on: NCI/ADR-RES ovarian
# EKVX NSCLC = tested on: EKVX NSCLC
Structure (SMILES),growth (SK-MEL-2 melanoma) [%],growth (SN12C renal),growth (UO-31 renal),growth (TK-10 renal),growth (ACHN renal),growth (CAKI-1 renal),growth (A498 renal) [%],growth (CCRF-CEM leukemia),growth (MOLT-4 leukemia),growth (SR leukemia),growth (RPMI-8226 leukemia),growth (OVCAR-8 ovarian),growth (OVCAR-5 ovarian),growth (OVCAR-4 ovarian),growth (SK-OV-3 ovarian) [%],growth (IGROV1 ovarian),growth (OVCAR-3 ovarian),growth (HS 578T breast),growth (NCI/ADR-RES ovarian),growth (EKVX NSCLC) [%]
Brc1ccc(-c2[nH]ncc2-c2c[nH]c3ccccc23)cc1,109,88.5%,57.4%,129%,96.5%,86.7%,65.1,54.7%,70.3%,100%,81.8%,96.4%,97.7%,86.3%,103,91.1%,97.3%,88.3%,101%,
Cc1ccc(S(=O)(=O)C2=C3C(=C(c4ccccc4)c4ccccc43)CN(S(=O)(=O)c3ccc(C)cc3)C2)cc1,36.8,55.3%,32.3%,,43.3%,,87.5,-7.65% (active),-6.7% (active),3.89% (active),-21.7% (active),21.8%,93.7%,70.3%,92.6,54%,56.9%,62.4%,27.8%,77.9
COc1cc(C2CC(c3ccc4c(c3)OCO4)=NN2C(C)=O)cc(OC)c1OC (stereo unspecified),28.5,46.3%,,38.2%,,2.4% (active),28.8,16%,36%,19.9%,39.2%,42%,,54.5%,10.6,,-5.71% (active),-7.69% (active),4% (active),38.7
Fc1ccc(-c2nc(-c3nc4ncccc4[nH]3)cc3c2[nH]c2ccccc23)cc1F,83.1,72.5%,41.9%,91.7%,83%,92.3%,88.4,67.2%,49.8%,76%,45.7%,66.6%,93.5%,60.2%,111,62.3%,82%,,61.4%,
COc1ccc(-c2nc(/C=N/Nc3cc(C)nc4ccc(Br)cc34)c(C)o2)cc1,104,-89.2% (active),-99.1% (active),-51.8% (active),-100% (active),-91.2% (active),58.5,-50.4% (active),-53.3% (active),-21% (active),-54.5% (active),-53.3% (active),-97.5% (active),-94.9% (active),93.2,-80.5% (active),-96.6% (active),-44.4% (active),-65.9% (active),
COc1ccc(C(=O)NC(=O)Nc2cc3c(cc2F)/C(=C/c2[nH]c(C)c(CCC(=O)O)c2C)C(=O)N3)c(F)c1,22.1,27.6%,58.6%,,65.5%,,12.3,7.61% (active),33.9%,26.5%,-2.09% (active),6.72% (active),63.1%,80.3%,60.5,37.4%,36.8%,16.3%,83.9%,65.3
CCCCCCCCCCCCCCCCNC(=O)OC(C)C,58.7,64.3%,,-3.04% (active),,28.5%,75.1,7.75% (active),7.03% (active),1.69% (active),80.1%,63.8%,,-39.2% (active),69.7,,19.5%,78.2%,65.9%,22.8
CC(=O)Nc1ccc(S(=O)(=O)n2ccc(-c3ccc4c(c3)CCC(C)(C)O4)n2)cc1,53.5,89%,67.9%,55.1%,79.3%,48.8%,21.9,55.4%,50.7%,56.4%,43.7%,69.4%,96.3%,46.2%,,68%,74.4%,102%,56.9%,
C=C(C)[C@@H]1CC[C@]2(C(=O)N3CCNCC3)CC[C@]3(C)[C@H](CC[C@@H]4[C@@]5(C)C/C(=C/c6ccncc6)C(=O)C(C)(C)[C@@H]5CC[C@]43C)[C@@H]12,107,106%,90.3%,102%,103%,95.6%,111,101%,95.6%,106%,98.2%,98.2%,105%,98.9%,107,103%,116%,98.4%,109%,
